Data taken from the supplement of paper PMC11732987, “Enantioselective OTUD7B fragment discovery through chemoproteomics screening and high-throughput optimisation” (Communications Chemistry, 2025).
A number with no mark means an inactive call.

Assays:
Test in all cases: log2 ratio of Biotin-Ahx-Ub-VS probe labelling (fragment/DMSO); higher = less target engagement (more negative = stronger competition), active = hit call of the paper (q ≤ 0.05, log2 ratio ≤ -1)
Details in all cases: compound concentration: 200 uM; treatment time: 3 h
OTUD6B = molecular target: T1, OTUD6B (UniProt Q8N6M0)
T1 sequence (whole entry): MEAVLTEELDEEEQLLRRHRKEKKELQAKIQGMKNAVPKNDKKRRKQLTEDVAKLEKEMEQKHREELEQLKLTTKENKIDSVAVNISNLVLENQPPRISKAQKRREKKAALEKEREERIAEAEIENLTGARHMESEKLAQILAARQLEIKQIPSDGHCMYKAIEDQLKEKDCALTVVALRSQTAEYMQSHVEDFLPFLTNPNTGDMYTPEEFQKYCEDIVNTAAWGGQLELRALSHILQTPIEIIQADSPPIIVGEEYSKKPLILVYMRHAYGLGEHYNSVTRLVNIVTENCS
Summary of the method: (§1)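 Labelled DUBs from HEK293T lysate were NeutrAvidin-enriched, digested with LysC and trypsin, and run by diaPASEF LC-MS/MS. Before that, each 495 µg sample in Tris/CHAPS/IGEPAL buffer with protease inhibitors was treated in triplicate with fragment at 200 µM or vehicle for 3 h, then with Biotin-Ahx-Ub-VS at 0.5 µM final for 1 h. Values are average log2 ratios of fragment over vehicle by unpaired t-test, based on global-median-normalised Spectronaut label-free quantities from proteins with ≥2 unique peptides.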

OTUD7B = molecular target: T2, OTUD7B (UniProt Q6GQQ9)
T2 sequence (whole entry): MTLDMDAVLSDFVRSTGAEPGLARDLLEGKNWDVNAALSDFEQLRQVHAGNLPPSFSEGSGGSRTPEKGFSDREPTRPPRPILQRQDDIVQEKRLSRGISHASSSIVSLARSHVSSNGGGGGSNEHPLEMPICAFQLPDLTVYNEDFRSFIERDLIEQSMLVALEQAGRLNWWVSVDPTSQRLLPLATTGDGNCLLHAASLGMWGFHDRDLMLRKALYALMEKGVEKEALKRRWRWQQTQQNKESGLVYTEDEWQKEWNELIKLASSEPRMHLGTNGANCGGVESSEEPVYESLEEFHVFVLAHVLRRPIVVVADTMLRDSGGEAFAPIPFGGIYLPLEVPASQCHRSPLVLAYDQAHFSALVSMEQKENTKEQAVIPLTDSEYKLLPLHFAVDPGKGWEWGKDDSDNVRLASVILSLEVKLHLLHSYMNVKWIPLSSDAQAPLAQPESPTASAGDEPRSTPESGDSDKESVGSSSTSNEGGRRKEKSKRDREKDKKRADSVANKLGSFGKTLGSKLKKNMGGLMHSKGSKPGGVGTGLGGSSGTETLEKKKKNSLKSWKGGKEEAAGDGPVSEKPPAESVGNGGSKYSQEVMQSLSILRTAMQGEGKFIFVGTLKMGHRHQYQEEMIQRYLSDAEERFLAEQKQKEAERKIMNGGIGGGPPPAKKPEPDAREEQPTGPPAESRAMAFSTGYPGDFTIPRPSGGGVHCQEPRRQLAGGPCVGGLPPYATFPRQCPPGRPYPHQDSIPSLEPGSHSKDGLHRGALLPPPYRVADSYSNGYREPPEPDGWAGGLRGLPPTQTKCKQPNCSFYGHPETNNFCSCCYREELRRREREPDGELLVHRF
Summary of the method: as §1

PRPF8 = PRPF8 (UniProt Q6P2Q9)
Summary of the method: as §1

PSMD7 = molecular target: T3, PSMD7 (UniProt P51665)
T3 sequence (whole entry): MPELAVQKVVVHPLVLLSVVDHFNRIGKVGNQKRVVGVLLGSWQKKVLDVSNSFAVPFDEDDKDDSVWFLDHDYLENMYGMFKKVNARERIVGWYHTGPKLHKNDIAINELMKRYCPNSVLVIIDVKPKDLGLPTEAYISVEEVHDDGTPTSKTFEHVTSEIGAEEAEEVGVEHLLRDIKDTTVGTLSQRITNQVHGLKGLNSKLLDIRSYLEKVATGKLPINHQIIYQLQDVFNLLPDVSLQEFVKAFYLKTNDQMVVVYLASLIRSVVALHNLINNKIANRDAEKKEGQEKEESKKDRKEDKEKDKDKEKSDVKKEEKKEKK
Summary of the method: as §1

UCHL1 = UCHL1 (UniProt P09936)
UCHL1, sequence (P09936 whole entry, looked up): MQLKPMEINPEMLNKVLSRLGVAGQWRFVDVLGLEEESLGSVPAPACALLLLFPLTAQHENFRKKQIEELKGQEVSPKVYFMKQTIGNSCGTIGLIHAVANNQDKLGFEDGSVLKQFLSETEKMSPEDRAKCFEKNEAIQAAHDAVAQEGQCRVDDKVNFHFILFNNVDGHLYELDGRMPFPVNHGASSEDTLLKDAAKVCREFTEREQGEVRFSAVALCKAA
Summary of the method: as §1

UCHL3 = molecular target: T4, UCHL3 (UniProt P15374)
T4 sequence (whole entry): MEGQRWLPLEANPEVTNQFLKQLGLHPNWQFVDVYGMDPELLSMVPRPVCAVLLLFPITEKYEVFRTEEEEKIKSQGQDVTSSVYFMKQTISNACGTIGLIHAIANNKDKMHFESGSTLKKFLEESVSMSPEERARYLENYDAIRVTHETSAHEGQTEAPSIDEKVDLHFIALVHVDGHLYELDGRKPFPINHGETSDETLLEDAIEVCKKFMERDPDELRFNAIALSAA
Summary of the method: as §1

UCHL5 = molecular target: T5, UCHL5 (UniProt Q9Y5K5)
T5 sequence (whole entry): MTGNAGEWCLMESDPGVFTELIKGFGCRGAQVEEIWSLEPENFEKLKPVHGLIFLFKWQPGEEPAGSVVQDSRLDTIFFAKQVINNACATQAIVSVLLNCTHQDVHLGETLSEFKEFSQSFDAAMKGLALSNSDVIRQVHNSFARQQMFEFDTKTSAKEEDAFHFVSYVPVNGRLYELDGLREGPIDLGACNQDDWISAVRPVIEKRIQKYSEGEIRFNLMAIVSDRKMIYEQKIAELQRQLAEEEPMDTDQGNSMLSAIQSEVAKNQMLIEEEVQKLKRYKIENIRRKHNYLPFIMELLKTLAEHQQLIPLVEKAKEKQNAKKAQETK
Summary of the method: as §1

USP10 = USP10 (UniProt Q14694)
USP10, sequence (Q14694 whole entry): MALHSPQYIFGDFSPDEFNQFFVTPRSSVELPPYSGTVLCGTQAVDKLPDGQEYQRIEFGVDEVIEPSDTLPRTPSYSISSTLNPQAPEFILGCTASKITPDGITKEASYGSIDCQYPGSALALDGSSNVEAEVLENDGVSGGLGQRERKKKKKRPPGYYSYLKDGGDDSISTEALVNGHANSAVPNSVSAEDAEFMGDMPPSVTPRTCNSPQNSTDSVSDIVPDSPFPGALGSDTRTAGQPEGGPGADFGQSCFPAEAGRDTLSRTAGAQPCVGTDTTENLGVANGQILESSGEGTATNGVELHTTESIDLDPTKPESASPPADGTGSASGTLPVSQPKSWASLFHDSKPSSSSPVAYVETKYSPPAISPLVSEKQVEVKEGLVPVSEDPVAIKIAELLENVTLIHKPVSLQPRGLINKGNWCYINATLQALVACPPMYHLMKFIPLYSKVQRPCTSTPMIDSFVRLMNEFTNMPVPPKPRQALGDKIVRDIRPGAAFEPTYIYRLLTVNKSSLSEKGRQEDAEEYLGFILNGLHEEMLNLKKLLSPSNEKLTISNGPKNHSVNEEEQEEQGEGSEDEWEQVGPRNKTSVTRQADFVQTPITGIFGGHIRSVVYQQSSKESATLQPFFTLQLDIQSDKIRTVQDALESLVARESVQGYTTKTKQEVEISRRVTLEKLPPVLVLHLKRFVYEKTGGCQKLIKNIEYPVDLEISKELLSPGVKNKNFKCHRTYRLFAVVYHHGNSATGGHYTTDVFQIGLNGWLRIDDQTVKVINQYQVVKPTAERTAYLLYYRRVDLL
Summary of the method: as §1

USP15 = molecular target: T6, USP15 (UniProt Q9Y4E8)
T6 sequence (whole entry): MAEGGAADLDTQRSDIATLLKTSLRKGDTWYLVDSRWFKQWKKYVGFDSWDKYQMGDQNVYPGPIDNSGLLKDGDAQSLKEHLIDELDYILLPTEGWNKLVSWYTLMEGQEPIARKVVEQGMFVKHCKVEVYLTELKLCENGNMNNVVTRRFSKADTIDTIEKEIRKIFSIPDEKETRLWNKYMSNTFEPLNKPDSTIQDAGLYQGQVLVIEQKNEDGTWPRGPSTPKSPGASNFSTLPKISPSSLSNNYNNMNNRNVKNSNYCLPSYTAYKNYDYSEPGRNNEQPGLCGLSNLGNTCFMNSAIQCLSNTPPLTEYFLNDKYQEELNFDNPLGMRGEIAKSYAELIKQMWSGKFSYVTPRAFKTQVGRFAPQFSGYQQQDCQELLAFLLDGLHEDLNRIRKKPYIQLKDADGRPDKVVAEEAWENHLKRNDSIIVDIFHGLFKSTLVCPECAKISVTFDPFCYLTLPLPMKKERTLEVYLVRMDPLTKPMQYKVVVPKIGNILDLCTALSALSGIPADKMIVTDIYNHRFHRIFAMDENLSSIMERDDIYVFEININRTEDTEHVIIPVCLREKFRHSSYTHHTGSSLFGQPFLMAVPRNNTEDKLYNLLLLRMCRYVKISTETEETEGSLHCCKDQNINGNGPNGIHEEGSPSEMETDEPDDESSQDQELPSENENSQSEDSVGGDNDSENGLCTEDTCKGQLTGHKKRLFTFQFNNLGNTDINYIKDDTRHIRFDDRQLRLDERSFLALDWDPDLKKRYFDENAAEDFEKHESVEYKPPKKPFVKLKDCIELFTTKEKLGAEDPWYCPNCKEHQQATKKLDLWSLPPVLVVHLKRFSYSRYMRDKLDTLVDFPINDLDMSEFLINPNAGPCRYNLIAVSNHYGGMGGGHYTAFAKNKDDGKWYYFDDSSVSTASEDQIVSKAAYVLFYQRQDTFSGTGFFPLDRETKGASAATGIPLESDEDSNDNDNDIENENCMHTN
Summary of the method: as §1

SMILES: Cc1ccc(CN(C)C(=O)CCl)o1
- log2 ratio of Biotin-Ahx-Ub-VS probe labelling (OTUD6B): 0.0695
- log2 ratio of Biotin-Ahx-Ub-VS probe labelling (OTUD7B): -0.158
- log2 ratio of Biotin-Ahx-Ub-VS probe labelling (PRPF8): -0.0488
- log2 ratio of Biotin-Ahx-Ub-VS probe labelling (PSMD7): 0.0152
- log2 ratio of Biotin-Ahx-Ub-VS probe labelling (UCHL1): -1.38 (active)
- log2 ratio of Biotin-Ahx-Ub-VS probe labelling (UCHL3): 0.611
- log2 ratio of Biotin-Ahx-Ub-VS probe labelling (UCHL5): -0.238
- log2 ratio of Biotin-Ahx-Ub-VS probe labelling (USP10): -0.157
- log2 ratio of Biotin-Ahx-Ub-VS probe labelling (USP15): -0.201
